# Laboratory results from PubChem BioAssay (EPA / NIEHS).
# Where “and” joins values, the source holds several entries; their conditions need not be identical. Equal values may be shown once. Inconclusive results are not listed. Where a structure was tested more than once in an assay, its records may differ in their call. Calls of active or inactive are those of the source. How the source made its calls: active means hit-call score of the fitted dose curve at least 0.9, where 1 is the maximum; inconclusive means response in the unintended direction; inactive means score below 0.9.
# Biological target: Cellular tumor antigen p53 (Homo sapiens) (UniProt P04637)
# Sequence (P04637 whole entry, looked up): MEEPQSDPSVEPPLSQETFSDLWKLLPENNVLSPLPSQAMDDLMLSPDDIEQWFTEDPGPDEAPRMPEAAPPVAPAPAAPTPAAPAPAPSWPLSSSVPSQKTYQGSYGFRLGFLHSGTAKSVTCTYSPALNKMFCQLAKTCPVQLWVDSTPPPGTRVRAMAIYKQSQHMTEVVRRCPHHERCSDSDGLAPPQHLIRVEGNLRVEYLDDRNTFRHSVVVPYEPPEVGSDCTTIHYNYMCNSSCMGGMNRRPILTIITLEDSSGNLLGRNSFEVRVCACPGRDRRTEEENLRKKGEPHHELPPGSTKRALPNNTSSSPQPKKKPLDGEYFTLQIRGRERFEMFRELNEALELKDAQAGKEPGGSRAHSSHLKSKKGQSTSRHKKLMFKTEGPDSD
# Assay: TOX21_p53_BLA_p2_ratio: Tox21 HCT-116 p53 Agonism Beta-lactamase Assay, Ratio, Phase 2 (AID 2283592)
# Method in brief: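 First, HCT116 reporter cells settle for 5 h at 37C. Next, DMSO compound solutions are pinned in (217-fold dilution) and left 16 h. Finally, CCF4-AM substrate is loaded 2 h at room temperature and the 460/530 nm ratio read.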
Structure (SMILES),AC50,outcome
O=C1c2ccccc2C(=O)N1SC1CCCCC1,81.1 µM (active),inactive
c1ccc2c(c1)c1cccc3ccc4cccc2c4c31,15 µM (active),inactive
CC1(C)[C@@H]2CC[C@@]1(C)[C@H](O)C2,–,inactive
O=C(Cl)c1cccc(C(=O)Cl)c1,46.1 µM (active),inactive
CCCCC/C=C/C=C/C=O,–,inactive
CCn1c2ccccc2c2cc(N)ccc21,65.1 µM (active) and 74.2 µM (active),inactive
CNCCCC12CCC(c3ccccc31)c1ccccc12,85.8 µM (active),inactive
CC(CN1c2ccccc2Sc2ccccc21)N(C)C (stereo unspecified),43.6 µM (active),inactive
C=C(C)C(=O)Nc1ccc(Cl)c(Cl)c1,60.6 µM (active),inactive
Cc1ccc(O)c(C(C)(C)C)c1,68.4 µM (active),inactive
CC(=O)OCCOC(C)=O,–,inactive
CC(C)(C)c1cc(CCC(=O)NN)cc(C(C)(C)C)c1O,–,inactive
O=C1OC2(c3cc(Br)c(O)c(Br)c3Oc3c2cc(Br)c(O)c3Br)c2c(Cl)c(Cl)c(Cl)c(Cl)c21,16.8 µM (active),inactive

# Test system: not listed separately
# Assay: TOX21_p53_BLA_p3_viability: Viability Assessment in the Tox21 HCT-116 p53 Agonism Beta-lactamase Assay, Phase 3 (AID 2283593);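 further: cells exposed to compound for 16 h before reading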
# Method in brief: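 HCT-116 cells (4000/well) rested 5 h at 37C, then got DMSO compounds by pin tool (217-fold dilution) for 16 h at 37C, 5% CO2. After the bla read, CellTiter-Glo was added and luminescence read at 30 min, room temperature.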
Structure (SMILES),AC50,outcome
O=C1c2ccccc2C(=O)N1SC1CCCCC1,47.6 µM (active) and 86.6 µM (active),–
c1ccc2c(c1)c1cccc3ccc4cccc2c4c31,–,inactive
CC1(C)[C@@H]2CC[C@@]1(C)[C@H](O)C2,–,inactive
O=C(Cl)c1cccc(C(=O)Cl)c1,–,inactive
CCCCC/C=C/C=C/C=O,86.9 µM (active) and 30.3 µM (active),–
CCn1c2ccccc2c2cc(N)ccc21,–,inactive
CNCCCC12CCC(c3ccccc31)c1ccccc12,70.4 µM (active),inactive
C=C(C)C(=O)Nc1ccc(Cl)c(Cl)c1,–,inactive
Cc1ccc(O)c(C(C)(C)C)c1,36.7 µM (active),inactive
CC(=O)OCCOC(C)=O,–,inactive
CC(C)(C)c1cc(CCC(=O)NN)cc(C(C)(C)C)c1O,–,inactive

# Biological target: Cellular tumor antigen p53 (Homo sapiens) (UniProt P04637)
# Assay: TOX21_p53_BLA_p3_ratio: Tox21 HCT-116 p53 Agonism Beta-lactamase Assay, Ratio, Phase 3 (AID 2283596)
# Method in brief: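 Cells were seeded at 4000/well, rested 5 h at 37C, then dosed with DMSO compound solutions (217-fold dilution) for 16 h. CCF4-AM substrate was loaded for 2 h at room temperature, and the 460/530 nm emission ratio was fitted for gain of signal versus DMSO.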
Structure (SMILES),AC50,outcome
O=C1c2ccccc2C(=O)N1SC1CCCCC1,57 µM (active),inactive
c1ccc2c(c1)c1cccc3ccc4cccc2c4c31,60.5 µM (active),inactive
CC1(C)[C@@H]2CC[C@@]1(C)[C@H](O)C2,–,inactive
O=C(Cl)c1cccc(C(=O)Cl)c1,–,inactive
CCCCC/C=C/C=C/C=O,–,inactive
CCn1c2ccccc2c2cc(N)ccc21,68 µM (active),inactive
CNCCCC12CCC(c3ccccc31)c1ccccc12,–,inactive
CC(CN1c2ccccc2Sc2ccccc21)N(C)C (stereo unspecified),–,inactive
C=C(C)C(=O)Nc1ccc(Cl)c(Cl)c1,56.1 µM (active),inactive
Cc1ccc(O)c(C(C)(C)C)c1,49.1 µM (active),inactive
CC(=O)OCCOC(C)=O,87.2 µM (active),inactive
CC(C)(C)c1cc(CCC(=O)NN)cc(C(C)(C)C)c1O,–,inactive
O=C1OC2(c3cc(Br)c(O)c(Br)c3Oc3c2cc(Br)c(O)c3Br)c2c(Cl)c(Cl)c(Cl)c(Cl)c21,50.7 µM (active),inactive

# Test system: not listed separately
# Assay: TOX21_p53_BLA_p4_viability: Viability Assessment in the Tox21 HCT-116 p53 Agonism Beta-lactamase Assay, Phase 4 (AID 2283597);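 further: hits lower the luminescence signal meaning cytotoxicity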
# Method in brief: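 4000 HCT116 cells per well; 5 h attachment; compounds from DMSO, 217-fold dilution; 16 h at 37C. Then CCF4-AM, 2 h RT, followed by CellTiter-Glo, 30 min RT, luminescence. Decrease = cytotoxicity.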
Structure (SMILES),AC50,outcome
O=C1c2ccccc2C(=O)N1SC1CCCCC1,49.3 µM (active),inactive
O=C(Cl)c1cccc(C(=O)Cl)c1,–,inactive
CCn1c2ccccc2c2cc(N)ccc21,–,inactive
CNCCCC12CCC(c3ccccc31)c1ccccc12,62.7 µM (active) and 36.6 µM (active),–
Cc1ccc(O)c(C(C)(C)C)c1,46.1 µM (active) and 52.5 µM (active),–
CC(=O)OCCOC(C)=O,–,inactive
CC(C)(C)c1cc(CCC(=O)NN)cc(C(C)(C)C)c1O,–,inactive
O=C1OC2(c3cc(Br)c(O)c(Br)c3Oc3c2cc(Br)c(O)c3Br)c2c(Cl)c(Cl)c(Cl)c(Cl)c21,50.2 µM (active) and 23.6 µM (active),–

# Biological target: Cellular tumor antigen p53 (Homo sapiens) (UniProt P04637)
# Assay: TOX21_p53_BLA_p5_ratio: Tox21 HCT-116 p53 Agonism Beta-lactamase Assay, Ratio, Phase 5 (AID 2283599)
# Method in brief: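 HCT-116 cells carrying a p53-inducible beta-lactamase reporter were seeded at 4000 cells/well and dosed after 5 h with compound in DMSO (217-fold dilution). After 16 h at 37C, CCF4-AM substrate was added for 2 h, and the 460/530 nm emission ratio was scored as gain-of-signal versus DMSO.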
Structure (SMILES),AC50,outcome
O=C1c2ccccc2C(=O)N1SC1CCCCC1,44.8 µM (active),inactive
c1ccc2c(c1)c1cccc3ccc4cccc2c4c31,40.6 µM (active),inactive
O=C(Cl)c1cccc(C(=O)Cl)c1,–,inactive
CCCCC/C=C/C=C/C=O,–,inactive
CCn1c2ccccc2c2cc(N)ccc21,–,inactive
CNCCCC12CCC(c3ccccc31)c1ccccc12,90.1 µM (active),inactive
CC(CN1c2ccccc2Sc2ccccc21)N(C)C (stereo unspecified),43.5 µM (active),inactive
C=C(C)C(=O)Nc1ccc(Cl)c(Cl)c1,74.7 µM (active),inactive
Cc1ccc(O)c(C(C)(C)C)c1,60.5 µM (active) and 67.9 µM (active),–
CC(=O)OCCOC(C)=O,–,inactive
CC(C)(C)c1cc(CCC(=O)NN)cc(C(C)(C)C)c1O,–,inactive
O=C1OC2(c3cc(Br)c(O)c(Br)c3Oc3c2cc(Br)c(O)c3Br)c2c(Cl)c(Cl)c(Cl)c(Cl)c21,50.2 µM (active),inactive

# Test system: not listed separately
# Assay: TOX21_p53_BLA_p5_viability: Viability Assessment in the Tox21 HCT-116 p53 Agonism Beta-lactamase Assay, Phase 5 (AID 2283600)
# Method in brief: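 Decreased CellTiter-Glo luminescence denotes lost viability. Exposure: 16 h at 37C, 5% CO2, with compounds from DMSO stocks diluted 217-fold in wells of 4000 cells.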
Structure (SMILES),outcome,AC50
O=C1c2ccccc2C(=O)N1SC1CCCCC1,inactive,–
c1ccc2c(c1)c1cccc3ccc4cccc2c4c31,inactive,–
O=C(Cl)c1cccc(C(=O)Cl)c1,inactive,–
CCCCC/C=C/C=C/C=O,inactive,–
CCn1c2ccccc2c2cc(N)ccc21,inactive,–
CNCCCC12CCC(c3ccccc31)c1ccccc12,inactive,70.2 µM (active)
CC(CN1c2ccccc2Sc2ccccc21)N(C)C (stereo unspecified),–,39.8 µM (active)
C=C(C)C(=O)Nc1ccc(Cl)c(Cl)c1,inactive,–
Cc1ccc(O)c(C(C)(C)C)c1,inactive,42.9 µM (active)
CC(=O)OCCOC(C)=O,inactive,–
CC(C)(C)c1cc(CCC(=O)NN)cc(C(C)(C)C)c1O,inactive,–
O=C1OC2(c3cc(Br)c(O)c(Br)c3Oc3c2cc(Br)c(O)c3Br)c2c(Cl)c(Cl)c(Cl)c(Cl)c21,inactive,–
